Entries with a potency or affinity are not part of this list. Records with an inconclusive call do not appear. The source made the active and inactive calls.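 Rule for the calls: active = a valid curve of falling signal whose half-effect concentration is at most ten times the top tested dose; inconclusive = flat curve at 30 to 70% inhibition, or poor fit; inactive = signal rise, flat within 30%, or potency beyond limit.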
biological target: Scavenger receptor class B member 1 (Mus musculus) (UniProt Q61009); assay: mouse SR-BI DiI-HDL uptake blockers – ldlA[mSR-BI] cells, fluorescence, cherry pick, dose response (AID 493194); conditions: CHO ldlA[mSR-BI] DiI-HDL uptake fluorescence, 3 h; series mostly up to 35 µM; activity change, negative = inhibition: at the top concentration;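 note: CHO cells lacking LDL receptor and overexpressing mouse SR-BI; cellular uptake of fluorescently labeled HDL measured as cell fluorescence; 0% = median of neutral control wells and -100% = median of positive control wells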
Sequence (Q61009 whole entry, looked up): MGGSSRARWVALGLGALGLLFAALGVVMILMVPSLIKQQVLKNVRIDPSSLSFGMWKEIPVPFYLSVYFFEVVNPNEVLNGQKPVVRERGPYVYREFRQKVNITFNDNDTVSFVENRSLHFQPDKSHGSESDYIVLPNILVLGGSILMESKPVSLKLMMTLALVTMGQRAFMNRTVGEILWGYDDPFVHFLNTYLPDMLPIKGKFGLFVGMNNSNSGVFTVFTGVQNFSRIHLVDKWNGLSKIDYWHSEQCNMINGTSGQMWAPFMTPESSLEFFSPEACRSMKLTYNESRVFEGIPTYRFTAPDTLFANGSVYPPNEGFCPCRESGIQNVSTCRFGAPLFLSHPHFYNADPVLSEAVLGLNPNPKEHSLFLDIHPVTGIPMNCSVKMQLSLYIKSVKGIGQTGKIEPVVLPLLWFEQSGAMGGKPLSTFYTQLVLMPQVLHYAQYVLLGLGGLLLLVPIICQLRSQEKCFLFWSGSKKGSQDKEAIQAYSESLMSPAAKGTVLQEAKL

Activity change, negative = inhibition, inactive:
Cc1ccc(NS(=O)(=O)c2ccc(C(=O)NNC(=O)c3ccccc3O)cc2)cc1 14.7%
Cc1ccc2c(c1)C(=O)C(=O)N2CC(=O)Nc1ccc(N2CCOCC2)cc1 23.3%
Cc1ccccc1NC(=O)N(CCc1nc2ccccc2[nH]1)Cc1ccccc1 -0.001%
COc1ccc(OC[C@@H](O)CNC(=O)c2cccc3c2C(=O)c2ccc(-c4ccc(F)cc4OCc4ccccc4)cc2S3(=O)=O)cc1 -1.68%
COc1cc(NC(=O)C2CC(c3c(F)cccc3Cl)=NO2)c(OC)cc1Cl (configuration not stated) -16.2%
Cc1ccc(F)cc1NC(=O)C1C2CCC(O2)C1C(=O)O (configuration not stated) 42.3%
CC(Sc1nc2cc([N+](=O)[O-])ccc2n1-c1ccc(F)cc1)C(=O)NCc1ccc2c(c1)OCO2 (configuration not stated) -41.1%
CC1Cc2ccccc2N1CC(=O)Nc1ccc(N2CCOCC2)cc1 (configuration not stated) 33.9%
CCC(C)n1ncn(-c2ccc(N3CCN(c4ccc(OCC5COC(Cn6cncn6)(c6ccc(Cl)cc6Cl)O5)cc4)CC3)cc2)c1=O (configuration not stated) -26.7%
N#Cc1ccc(CN2CCN(C(=O)c3ccc(S(=O)(=O)NCc4ccco4)cc3)CC2)cc1 -45.4%
CCOC(=O)C1CCCN(C(=O)c2cc(COc3ccc(C)nc3)on2)C1 (configuration not stated) 56.5%
Cc1ccc(-n2nc(C)c3c(C(=O)OCC(=O)N(C)C4CCS(=O)(=O)C4)cc(-c4ccccc4)nc32)cc1 (configuration not stated) -0.532%
CC(=O)Nc1c(I)c(C(=O)N[C@H]2C(O)O[C@H](CO)[C@@H](O)[C@@H]2O)c(I)c(N(C)C(C)=O)c1I (some centres not stated) 54.3%
CC(=O)c1ccc(-c2ccc(C(=O)Nc3nc(-c4ccccn4)cs3)o2)cc1 -23.5%
N#CCCN(C(=O)COC(=O)CCc1c[nH]c2ccccc12)c1ccc(F)cc1 -3%
COc1ccc(-c2cc(C(F)(F)F)nc(SCCC(=O)N3CCN4CCCC4C3)n2)cc1 (configuration not stated) 0.459%
COc1ccc(OC)c(NC(=O)CCC(=O)N(Cc2ccc(OC)c(OC)c2)c2nccs2)c1 -22.8%
Cc1ccc2nc(-c3ccccc3)cc(C(=O)N3CCN(c4ccccc4O)CC3)c2c1 -7.75%
Cc1cc(C)nc(Nc2n[nH]c(-c3ccc(C(C)(C)C)cc3)n2)n1 -50.8%
CCOC(=O)c1cccc(NC(=O)Nc2cc(OC)ccc2OC)c1 -21.1%
CC1CCCCC1NC(=O)C1CCN(C(=O)c2sccc2-n2cccc2)CC1 (configuration not stated) 6.93%
CN(C)S(=O)(=O)N1CCN(C(=O)N(c2ccccc2)c2ccccc2)CC1 -4.43%

— PubChem BioAssay AID493194 (Broad Institute, 2011)
